The text below walks through data of PubChem BioAssay (Tox21).

Values without a mark were called inactive. Records with an inconclusive call do not appear. The source made the active and inactive calls. Unless noted, calls come from the whole dose curve.

The nature of assay [1]: qHTS assay to identify small molecule antagonists of the sonic hedgehog signaling (Shh) pathway (AID 1259369). Note: nearly all actives have a fitted effect of over 45% in size. Note: potency is the fitted concentration of half-maximal effect. In a few lines: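 Stable Gli1-Luc reporter NIH/3T3 clone; quantitative HTS in stimulated mode with conditioned medium. Luminescence measured after 24hr compound treatment at 37 C.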
Assay [2] concerns the target Estrogen receptor beta (Homo sapiens) (UniProt Q92731). The experiment in a line: qHTS assay to identify small molecule antagonists of the estrogen receptor beta (ER-beta) signaling pathway (AID 1259378; active = well fitted inhibition curve with a large enough effect in the signal ratio in the repeat runs, not every such curve was filed as active; the % refers to the signal ratio). In short, it runs like this: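 ER-beta-UAS-bla HEK293T (GripTite) cells in 2% charcoal-stripped FBS medium were preincubated 6 hr at 37C, dosed with compound, then stimulated with 1 nM E2 (final) for 16 hr; beta-lactamase reporter read by B/G FRET fluorescence after 2 hr substrate loading.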

A short description of assay [3]: qHTS assay to identify small molecule agonists of the androgen receptor (AR) signaling pathway in the presence of an antagonist - cell viability counter screen (AID 1259379; active = well fitted curve in the direction sought with a large enough effect in the repeat runs; an effect the other way counts as inactive or inconclusive; note: nearly all actives have a fitted effect of over 25% in size; note: potency is the fitted concentration of half-maximal effect). In short, it runs like this:
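Nilutamide-containing (3.0uM final) MDA-kb2 cultures, 3,000 cells/well, were treated with compounds across 15 concentrations. After 16 hr at 37C with no CO2, cell viability was determined by CellTiter-Fluor fluorescence in the luciferase assay wells.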

The nature of assay [4]: qHTS assay to identify small molecule agonists of the estrogen receptor beta (ER-beta) signaling pathway - cell viability counter screen (AID 1259380; active = well fitted curve in the direction sought with a large enough effect in the repeat runs; an effect the other way counts as inactive or inconclusive; note: nearly all actives have a fitted effect of over 30% in size; note: potency is the fitted concentration of half-maximal effect). In a few lines: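 Steps: plate ER-beta-UAS-bla HEK293T cells, rest 6 hr; add compounds in DMSO; incubate 16 hr at 37C, 5% CO2; add FRET substrate 2 hr; add CellTiter-Glo, wait 30 min at room temperature; read luminescence.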

Assay [5] can be described thus: qHTS assay to identify small molecule antagonists of the estrogen receptor beta (ER-beta) signaling pathway - cell viability counter screen (AID 1259382; active = well fitted curve in the direction sought with a large enough effect in the repeat runs; an effect the other way counts as inactive or inconclusive; note: nearly all actives have a fitted effect of over 55% in size; note: potency is the fitted concentration of half-maximal effect). In a few lines: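 Viability is scored by CellTiter-Glo luminescence (30 min, room temperature) in ER-beta-UAS-bla HEK293T wells already read for reporter fluorescence. Compound exposure lasts 16 hr at 37C alongside 1nM 17-beta-estradiol in charcoal-stripped serum medium.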

Assay [6] can be described thus: qHTS assay to identify small molecule agonists or antagonists of the thyroid stimulating hormone receptor (TSHR) signaling pathway - wild type cell line counter screen (AID 1259384). In a few lines:
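Wild-type HEK293 cells were plated 18 h at 37 C/5% CO2, pin-dosed with compound plus Ro20-1724 medium, held 30 min at room temperature, then given cAMP-d2 and anti-cAMP-cryptate; fluorescence was read after 1 h. Fifteen concentrations, triplicate.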

Assay [7] has as its target Thyrotropin receptor (Homo sapiens) (UniProt P16473). Nature of the assay: qHTS assay to identify small molecule antagonists of the thyroid stimulating hormone receptor (TSHR) signaling pathway (AID 1259385). Note: nearly all actives have a fitted effect of over 20% in size. Note: potency is the fitted concentration of half-maximal effect. In a few lines: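 TSHR-HEK293 cells were plated and held 18 h at 37C/5% CO2, then given compound plus Ro20-1724 and stimulated with TSH at 1.5 ng/mL final. After 30 min at room temperature, cAMP was detected with cAMP-d2/anti-cAMP-cryptate (1 h) by fluorescence.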

Assay [8] concerns the target Estrogen receptor beta (Homo sapiens) (UniProt Q92731). The experiment in a line: qHTS assay to identify small molecule agonists of the estrogen receptor beta (ER-beta) signaling pathway (AID 1259377; active = well fitted activation curve with a large enough effect in the signal ratio in the repeat runs, not every such curve was filed as active; the % refers to the signal ratio; note: potency is the fitted concentration of half-maximal effect). In short, it runs like this:
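In HEK293T cells bearing a UAS-beta-lactamase reporter under ER-beta control, DMSO-delivered compounds were incubated for 16 hr at 37C. Activity was detected as fluorescence 2 hours after LiveBLAzer B/G FRET substrate addition.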

For assay [9], the target named is Estrogen receptor (Homo sapiens) (UniProt P03372). The experiment in a line: qHTS assay to identify small molecule agonists of the estrogen receptor alpha (ER-alpha) signaling pathway in the presence of an antagonist (AID 1259383). For activation: top concentration of the series differs between compounds. Note: nearly all actives have a fitted effect of over 15% in size. Note: potency is the fitted concentration of half-maximal effect. In short, it runs like this:
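Readout was ERE-driven luciferase luminescence in VM7Luc4E2 cells, which express full-length ER-alpha endogenously. Compounds were tested at 15 concentrations for 22hr alongside 10.0nM ICI-182,780 (final concentration).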

Assay [10] deals with Androgen receptor (Homo sapiens) (UniProt P10275). The experiment in a line: qHTS assay to identify small molecule agonists of the androgen receptor (AR) signaling pathway in the presence of an antagonist (AID 1259381). Note: nearly all actives have a fitted effect of over 15% in size. In a few lines: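 Reporter-gene luminescence from MDA-kb2 cells exposed 16hr at 37C (0% CO2) to 15-point compound titrations with 3.0uM final nilutamide as AR antagonist.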
Sequence of Androgen receptor (Homo sapiens) (P10275 whole entry, looked up): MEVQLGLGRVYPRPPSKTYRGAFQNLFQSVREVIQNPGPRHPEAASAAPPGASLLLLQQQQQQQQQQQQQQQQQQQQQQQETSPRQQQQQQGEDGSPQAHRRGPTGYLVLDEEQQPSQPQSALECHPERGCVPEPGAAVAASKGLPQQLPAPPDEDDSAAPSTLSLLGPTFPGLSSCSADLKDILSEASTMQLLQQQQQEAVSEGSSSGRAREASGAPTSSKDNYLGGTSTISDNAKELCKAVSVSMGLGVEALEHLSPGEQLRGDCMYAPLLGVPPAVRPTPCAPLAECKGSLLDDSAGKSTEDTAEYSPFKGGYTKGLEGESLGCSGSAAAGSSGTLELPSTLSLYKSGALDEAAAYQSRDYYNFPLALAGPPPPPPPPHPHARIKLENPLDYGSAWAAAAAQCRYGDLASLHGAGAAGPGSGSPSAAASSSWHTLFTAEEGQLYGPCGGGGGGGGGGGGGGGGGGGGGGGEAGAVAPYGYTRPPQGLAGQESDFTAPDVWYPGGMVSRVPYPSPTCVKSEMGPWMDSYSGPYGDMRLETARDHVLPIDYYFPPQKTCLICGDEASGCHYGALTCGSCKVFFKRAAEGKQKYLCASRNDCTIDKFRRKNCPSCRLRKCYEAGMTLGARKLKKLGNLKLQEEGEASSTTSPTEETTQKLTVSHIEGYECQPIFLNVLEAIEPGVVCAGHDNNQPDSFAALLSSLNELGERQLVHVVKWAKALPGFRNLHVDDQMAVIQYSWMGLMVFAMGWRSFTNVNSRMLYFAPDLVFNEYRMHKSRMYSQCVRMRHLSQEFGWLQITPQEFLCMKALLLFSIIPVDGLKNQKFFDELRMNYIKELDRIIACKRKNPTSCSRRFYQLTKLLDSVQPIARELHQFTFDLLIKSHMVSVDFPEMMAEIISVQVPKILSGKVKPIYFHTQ

Sequence of Thyrotropin receptor (Homo sapiens) (P16473 whole entry, looked up): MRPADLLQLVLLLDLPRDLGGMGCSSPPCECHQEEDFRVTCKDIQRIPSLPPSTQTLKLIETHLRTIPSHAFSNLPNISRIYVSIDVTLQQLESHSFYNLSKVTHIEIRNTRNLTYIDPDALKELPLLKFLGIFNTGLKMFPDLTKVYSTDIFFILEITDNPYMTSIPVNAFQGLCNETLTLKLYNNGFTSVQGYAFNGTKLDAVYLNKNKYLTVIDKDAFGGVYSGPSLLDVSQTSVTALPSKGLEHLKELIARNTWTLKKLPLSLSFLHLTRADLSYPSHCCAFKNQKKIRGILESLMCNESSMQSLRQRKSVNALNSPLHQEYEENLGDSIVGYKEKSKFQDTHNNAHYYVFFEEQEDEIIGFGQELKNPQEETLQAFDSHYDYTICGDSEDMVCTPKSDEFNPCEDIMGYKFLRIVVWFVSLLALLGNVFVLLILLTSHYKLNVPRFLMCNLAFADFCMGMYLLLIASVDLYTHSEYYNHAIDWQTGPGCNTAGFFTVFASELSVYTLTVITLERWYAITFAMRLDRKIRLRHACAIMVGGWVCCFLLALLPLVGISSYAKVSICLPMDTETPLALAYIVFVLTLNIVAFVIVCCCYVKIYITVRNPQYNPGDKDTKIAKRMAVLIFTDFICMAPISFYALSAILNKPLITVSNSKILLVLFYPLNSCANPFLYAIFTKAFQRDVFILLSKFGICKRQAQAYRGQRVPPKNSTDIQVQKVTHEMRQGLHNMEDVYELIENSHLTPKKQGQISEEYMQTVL
Sequence of Estrogen receptor (Homo sapiens) (P03372 whole entry, looked up): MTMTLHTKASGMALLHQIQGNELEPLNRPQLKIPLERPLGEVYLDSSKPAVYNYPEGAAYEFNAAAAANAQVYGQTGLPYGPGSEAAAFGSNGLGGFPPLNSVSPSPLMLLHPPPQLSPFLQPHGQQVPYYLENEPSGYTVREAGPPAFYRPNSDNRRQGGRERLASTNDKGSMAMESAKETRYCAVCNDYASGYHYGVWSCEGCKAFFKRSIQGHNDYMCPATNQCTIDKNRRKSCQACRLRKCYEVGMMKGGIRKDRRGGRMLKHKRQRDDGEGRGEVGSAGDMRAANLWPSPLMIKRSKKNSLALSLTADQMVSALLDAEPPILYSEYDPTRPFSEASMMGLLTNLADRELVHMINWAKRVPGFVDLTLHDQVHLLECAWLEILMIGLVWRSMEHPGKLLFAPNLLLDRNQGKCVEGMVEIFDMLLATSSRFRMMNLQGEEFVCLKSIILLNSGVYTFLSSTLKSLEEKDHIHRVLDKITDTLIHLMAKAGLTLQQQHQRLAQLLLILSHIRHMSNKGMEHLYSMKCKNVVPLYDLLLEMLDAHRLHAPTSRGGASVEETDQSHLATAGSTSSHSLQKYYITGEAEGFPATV
Sequence of Estrogen receptor beta (Homo sapiens) (Q92731 whole entry, looked up): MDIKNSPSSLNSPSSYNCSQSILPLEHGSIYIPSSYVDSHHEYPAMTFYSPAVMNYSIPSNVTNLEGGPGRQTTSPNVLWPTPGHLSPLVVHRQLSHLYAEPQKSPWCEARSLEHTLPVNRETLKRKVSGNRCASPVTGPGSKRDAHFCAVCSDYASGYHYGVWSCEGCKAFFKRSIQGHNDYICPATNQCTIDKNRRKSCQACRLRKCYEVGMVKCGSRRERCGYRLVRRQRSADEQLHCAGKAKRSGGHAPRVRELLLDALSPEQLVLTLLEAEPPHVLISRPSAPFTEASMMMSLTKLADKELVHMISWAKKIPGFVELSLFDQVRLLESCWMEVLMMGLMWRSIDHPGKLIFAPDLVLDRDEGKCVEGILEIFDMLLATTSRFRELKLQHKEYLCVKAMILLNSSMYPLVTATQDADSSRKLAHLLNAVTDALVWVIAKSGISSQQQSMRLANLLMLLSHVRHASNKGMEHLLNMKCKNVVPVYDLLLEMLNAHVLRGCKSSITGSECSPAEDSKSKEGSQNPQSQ

Consider `COc1cc(C)ccc1O`, for which the Potency result in assay [1], in assay [2], in assay [3], in assay [4], in assay [5] and in assay [7] was “inactive” each time. Moreover, the outcome in assay [6] was inactive.
Turning to `C=C(C)C(=O)OCCCCCCCCCC`, the Potency in assay [1] is 13.8 µM (active). In addition, the Potency result in [8], in [3], in assay [5], in assay [9] and in assay [7] was “inactive” each time. Also, the molecule was called inactive in assay [6].
With `CCN1C(=O)c2ccccc2C1Nc1ccc(OCCN2CCCCC2)cc1` (configuration not stated), the Potency in [1] is 13.3 µM (active). For the same molecule, the Potency entry in assay [2], in [3], in assay [4], in assay [5], in [9] and in assay [7] was “inactive” in each case. The outcome in assay [10] and in assay [6] was inactive.
`CC(C)(C)c1csc(-c2cc3cc(OCc4ccccc4CC(=O)O)ccc3o2)n1`: the Potency entry in assay [1], in assay [8] and in assay [9] was “inactive” in each case. The Potency in assay [5] is 27.3 µM (active). The outcome in assay [6] was inactive.
As to `COC(=O)c1ccccc1C`, the Potency result in [1], in assay [2], in [3], in [4], in [5] and in assay [7] was “inactive” each time. In addition, the molecule was classed as inactive in assay [6].
Take `OC/C=C/CO`: the Potency entry in [1], in assay [2], in [3], in assay [4], in [5] and in assay [9] was “inactive” each time. The Potency entry in assay [7] is “inactive”. The result in assay [6] was inactive.
For `CN(C)C(=O)COC(=O)Cc1ccc(OC(=O)c2ccc(N=C(N)N)cc2)cc1`, the Potency entry in [1], in assay [8], in assay [3], in [4], in [5] and in [7] was “inactive” each time. For the same molecule, the result in [6] was inactive.
Consider `O=C(c1ccc(O)c(O)c1)c1ccc(O)cc1O`, for which the Potency in assay [1] is 2.43 µM (active); in [8] it was 1.37 µM (active); in [3] it was 68.5 µM (active). Further, the Potency entry in [4] was “inactive”.
As for `C#C[C@]1(OC(C)=O)CC[C@H]2[C@@H]3CCC4=C/C(=N/O)CC[C@@H]4[C@H]3CC[C@@]21CC`, the Potency result in assay [1], in assay [8] and in assay [3] was “inactive” throughout. Moreover, the figures for the Potency in assay [9] and in assay [7] were 2.11 µM (active) and 0.422 µM (active), respectively. In assay [6], the molecule was called inactive.
Regarding `C=Cc1cccc(C)c1`, the Potency result in assay [1], in assay [8], in assay [2], in assay [4], in assay [5] and in [9] was “inactive” each time. Further, the Potency entry in assay [7] is “inactive”. Besides, in assay [6], the call was inactive.
On to `CCCCCCCCCCCCOC(=O)c1ccc(O)cc1`, for which the Potency entry in assay [1], in assay [8], in assay [3], in [4], in assay [5] and in assay [9] was “inactive” throughout. The outcome in assay [10] was inactive.
Turning to `CCCCCCCCCCOC(=O)c1ccccc1C(=O)OCCCCCCCC`, the Potency entry in [1], in assay [8], in assay [2], in [5], in assay [9] and in assay [7] was “inactive” throughout. The result in assay [10] and in assay [6] was inactive.
On to `CCCC(=O)OC(C)(C)Cc1ccccc1`, for which the Potency entry in [1], in assay [2], in [3] and in assay [4] was “inactive” in each case.
In the case of `COC(C)=O`, the Potency entry in assay [1], in assay [2], in assay [3], in assay [4], in assay [5] and in assay [9] was “inactive” throughout.
On to `Cc1cc(C(C#N)c2ccc(Cl)cc2)c(Cl)cc1NC(=O)c1cc(I)cc(I)c1O` (configuration not stated), for which the figures for the Potency in assay [1], in assay [4] and in [5] were 26.6 µM (active), 11.9 µM (active) and 23.7 µM (active), respectively. The Potency entry in [8] and in assay [9] was “inactive” throughout.
Take `O=c1[nH]c(=O)n([C@H]2C[C@H](O)[C@@H](CO)O2)cc1F`: the Potency entry in assay [1], in [8], in assay [3], in assay [9] and in [7] was “inactive” each time. For the same molecule, the Potency in assay [4] is 0.15 µM (active). In addition, in assay [6], the call was inactive.
With `CCn1c2ccccc2c2cc([N+](=O)[O-])ccc21`, the Potency result in assay [1], in [2], in [3], in assay [4] and in assay [9] was “inactive” in each case.
Take `CCCC1CCC(=O)CC1`: the Potency result in assay [1], in assay [2], in assay [3], in assay [4], in assay [5] and in assay [9] was “inactive” throughout.
For `CC(C(=O)O)c1ccc2c(c1)[nH]c1ccc(Cl)cc12` (configuration not stated), the Potency result in assay [1], in assay [2], in assay [3], in [5], in assay [9] and in [7] was “inactive” in each case. The Potency in [4] was 29.8 µM (active). In assay [6], the outcome was inactive.
In the case of `O=C(/C=C/c1ccccc1)OC/C=C/c1ccccc1`, the Potency entry in [1], in assay [2], in assay [3], in [4], in assay [5] and in [9] was “inactive” each time. The Potency result in assay [7] was “inactive”. Besides, the outcome in [10] and in [6] was inactive.
In the case of `COc1c(C)c2c(c(O)c1C/C=C(\C)CCC(=O)OCCN1CCOCC1)C(=O)OC2`, the Potency entry in assay [1], in assay [8], in assay [9] and in assay [7] was “inactive” in each case. Also, the Potency in assay [4] was 0.335 µM (active). Moreover, the outcome in [10] and in [6] was inactive.
For `CCOC(=O)NNc1ccc(N(CC)CC(C)O)nn1` (configuration not stated), the Potency entry in [1], in assay [8], in assay [2], in assay [4], in [5] and in assay [7] was “inactive” in each case. Moreover, in [6], the molecule was called inactive.
In the case of `CC(=O)OCC=C(C)C`, the Potency entry in assay [1], in assay [8], in assay [2], in assay [4] and in [7] was “inactive” each time. Further, the outcome in [10] and in [6] was inactive.
On to `CCCCC(CC)COC(=O)CCCCC(=O)OCc1ccccc1` (configuration not stated), for which the Potency result in assay [1], in assay [8], in assay [3], in [4], in assay [5] and in [9] was “inactive” throughout. Besides, in assay [7], the Potency result is “inactive”. Also, the outcome in assay [6] was inactive.
Turning to `Cc1ccc(N/N=c2\c(=O)cc/c(=N\Nc3ccc(S(=O)(=O)O)cc3)c2=O)c(C)c1`, the Potency entry in assay [1], in assay [8], in assay [2], in assay [4], in [5] and in assay [9] was “inactive” throughout. Moreover, in [7], the Potency result is “inactive”. Moreover, the molecule was classed as inactive in assay [6].
Regarding `Clc1sc(Cl)c(Cl)c1Cl`, the Potency result in assay [1], in [2], in assay [3], in assay [4], in assay [5] and in assay [9] was “inactive” throughout. Further, in assay [7], the Potency result is “inactive”. Moreover, the outcome in [10] and in [6] was inactive.
For the molecule `O=C(O)Cc1ccccc1Nc1c(Cl)cccc1Cl`, the Potency result in assay [1], in assay [2], in assay [3], in assay [9] and in assay [7] was “inactive” in each case. Besides, the Potency in [4] is 13.7 µM (active). The outcome in assay [10] and in assay [6] was inactive.
